# Compound activity: PubChem BioAssay, National Center for Advancing Translational Sciences (NCATS)
# HP1b binding inh = inhibitors of HP1-beta chromodomain binding to methylated histone tails | Potency, µM (doses to about 114 µM), without a hit: at the top dose activity change, negative = inhibition, most hits filed as inhibitors | 390,000 tested, 0.56% active | AlphaScreen HP1-beta / biotin-H3K9me3 peptide binding | P83916; note: nearly all actives have a fitted effect of over 70% in size
# Target sequence (P83916 whole entry, looked up): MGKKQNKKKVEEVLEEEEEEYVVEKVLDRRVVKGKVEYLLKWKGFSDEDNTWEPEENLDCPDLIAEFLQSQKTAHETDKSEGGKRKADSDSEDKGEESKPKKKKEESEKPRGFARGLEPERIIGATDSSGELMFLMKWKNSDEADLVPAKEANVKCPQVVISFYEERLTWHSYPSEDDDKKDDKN
#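 Compound inhibition of the preformed complex between 50 nM HP1-beta and 50 nM biotinylated H3K9me3 peptide was read by AlphaScreen. Buffer was PBS pH 7.4 with 0.01% Tween-20. Incubations ran 30 min at room temperature, with 10 ug/mL donor/acceptor beads.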
# PLK1 PBD inh = inhibitors of human PLK1 polo-box domain binding | Potency, µM, for inactives: max response, negative = inhibition, usual class: inhibitors | P53350 | AID 720504 | 360,000 tested, 2.8% active | Plk1 PBD binding of FITC phosphopeptide, fluorescence polarization; note: series mostly up to about 57 µM; % is set by controls: 0 for no effect and ±100 for the full control effect; nearly all actives have a fitted effect of over 65% in size
# Sfp PPTase inh = inhibitors of Bacillus subtilis Sfp phosphopantetheinyl transferase; Biochemical Sfp PPTase activity, qHTS; Potency, µM, without a hit: largest response in the series, negative = inhibition, usual class: inhibitors; 310,000 tested, 3.5% active; Q9F4F7; AID 1490;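 note: the enzyme is Sfp with the accession as filed and its product quenches rhodamine fluorescence; 0% = enzyme reaction without inhibitor and -100% = no enzyme wells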
#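 Reaction rates are the 30-min fluorescence difference (ex 525, em 598 nm) in wells containing 15 nM Sfp, 5 uM rhodamine-CoA and 12.5 uM BHQ-2-YbbR at pH 7.6 with 10 mM MgCl2.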
# JMJD2A Tudor inh = JMJD2A Tudor domain (human) inhibition. O75164. AlphaScreen JMJD2A-Tudor / H3K4me3 peptide binding. Potency, µM (highest dose often 114 µM), inactives show at the highest dose activity change, negative = inhibition, usual class: inhibitors. 390,000 tested, 4.4% active. AID 504339; note: % is set by controls: 0 for no effect and ±100 for the full control effect; nearly all actives have a fitted effect of over 50% in size
# G9a inh = blocks human histone lysine methyltransferase G9a. Q96KQ7. G9a H3K9 monomethylation, AlphaScreen, 2 h. Potency, µM (doses to about 102 µM), inactives show at the highest dose activity, negative = inhibition, most hits filed as inhibitors. 350,000 tested, 8.8% active. AID 504332; note: % is set by controls: 0 for no effect and ±100 for the full control effect; nearly all actives have a fitted effect of over 75% in size
# Target sequence (Q96KQ7 913-1193 limits assumed): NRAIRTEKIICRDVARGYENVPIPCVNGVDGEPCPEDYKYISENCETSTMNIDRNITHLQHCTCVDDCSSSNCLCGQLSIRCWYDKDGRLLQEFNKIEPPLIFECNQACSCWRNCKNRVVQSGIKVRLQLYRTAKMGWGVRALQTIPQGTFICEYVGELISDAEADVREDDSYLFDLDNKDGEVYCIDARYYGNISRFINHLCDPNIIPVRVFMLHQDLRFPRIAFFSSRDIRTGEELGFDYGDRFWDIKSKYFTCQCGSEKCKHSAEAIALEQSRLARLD
#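 G9a (20 nM) preincubated 15 min RT with compounds, then 500 nM biotinylated H3K9 peptide and 20 uM SAM added; 2 h RT reaction. Monomethyl-H3K9 product detected by AlphaScreen with anti-H3K9me1 antibody, streptavidin donor and anti-rabbit IgG acceptor beads.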
# BAZ2B block = blocks human BAZ2B; Q9UIF8; Potency, µM (top dose mostly 114 µM), for inactives: at the highest dose activity change, negative = inhibition, usual class: inhibitors; AlphaScreen BAZ2B-H3K14Ac peptide displacement; AID 504333; 360,000 tested, 4.4% active; note: % is set by controls: 0 for no effect and ±100 for the full control effect; nearly all actives have a fitted effect of over 60% in size
#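 BAZ2B (50 nM) with biotin-H3(5-23)K14Ac peptide (50 nM) in PBS pH 7.4, 0.01% Tween-20, preformed 30 min, then compound 30 min at room temperature; top concentration 110uM. AlphaScreen streptavidin donor/nickel chelate acceptor beads (10 ug/mL final), 20 min dark, signal read.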
# Active calls of the source: *; u = inconclusive; x = no result given; [ ] = another dose, or the depositor's remark. Most compounds without a hit are left out; they make up all but 12% or so of the library. Calls come from the whole dose curve; as a rule, active = well fitted curve in the direction sought with a large enough effect; inconclusive = small, poorly fitted or top-dose-only effect, or another doubt; inactive = no such curve, though single readings can be large; an effect the other way counts as inactive or inconclusive. Potency is the fitted concentration of half-maximal effect.
SMILES,HP1b binding inh,PLK1 PBD inh,Sfp PPTase inh,JMJD2A Tudor inh,G9a inh,BAZ2B block
COC(=O)c1ccc(NS(=O)(=O)c2ccc(Cl)cc2)o1,-6%,-20%,15%,-12%[11.4 µM],50µM*,u
O=C(N/N=C/c1sc(=O)n(-c2ccccc2)c1Cl)c1ccncc1,14%,-4%,-17%,-15%,50µM*,0%
CC(C)c1cccc2c([Si](C)(C)C)c3c(nc12)-c1cccc(=O)n1C3,x,x,45µM*,x,x,x
CC(=O)c1ccc(NC(=S)NNC(=O)c2ccccc2[N+](=O)[O-])cc1,-10%,u,-21%,-10%[57.1 µM],u,50µM*
COc1ccccc1S(=O)(=O)N(C)C[C@H]1OCc2cnnn2CCCC(=O)N([C@H](C)CO)C[C@H]1C,x,-6%,x,x,x,x
CC(C)(C)C(=O)C[n+]1cccc(C(N)=O)c1,-12%,30µM*,19%,-9%,-4%,-7%
CCOc1ccc(NC(=O)CSc2nc(=O)[nH]c3c2CCC3)cc1,15%,x,x,1%,-6%[59 µM],-10%
O=C(Nc1cc(Cl)cc(Cl)c1)c1ccc(F)c(S(=O)(=O)NC2CCCCC2)c1,19%,x,x,-10%,4%[59 µM],5%
CCCCCSc1nncc(=O)[nH]1,27%,-9%,-8%,-11%,u,4%
CCCCNC(=O)c1ccccc1SCc1c(C)noc1C,33%,-15%,-5%,2%,98%,8%
CN(C)S(=O)(=O)c1cccc(CNCC2COc3ccccc3O2)c1 (stereo not given),50µM*,-3%,-22%,18µM*,9%,32µM*
COc1ccc(N2CCN(C(c3ccccc3)c3nnc(-c4ccccc4Cl)o3)CC2)cc1 (stereo not given),u,x,x,50µM*,13µM*,40µM*
COc1cc(NC(=O)c2ccccc2F)c(OC)cc1NC(=O)CN1CCOCC1,19%,2%,15%,-20%,45µM*,-34%
Cc1nc2ncnn2c(C)c1CCC(=O)NCc1ccccc1Cl,11%,x,x,-12%,0%[59 µM],2%
CC(C)CC1CC(C)(c2csc(NNC(=O)c3ccccc3)n2)OC1=O (stereo not given),29%,-7%,-6%,-10%,45µM*,0%
O=C(O)c1cc(-c2ccco2)nc2cc3ccccc3cc12,3%,u,11µM*,u,11µM*,56µM*
CN(C(=O)c1ccoc1)c1ccc2ccccc2c1,27%,-5%,-5%,-14%,-2%,-11%
Cc1ccccc1C(=O)N(Cc1sccc1C)C1CCS(=O)(=O)C1 (stereo not given),18%,x,x,-9%,-24%[59 µM],-4%
NC(=O)c1ccc2c(c1)S(=O)(=O)c1ccccc1C2=O,38%,-1%,-27%,-12%,-1%[2.33 µM],9%
COc1ccc(S(=O)(=O)NC2CCCCC2)cc1-n1cnnn1,-5%,27µM*,8%,79µM*,-3%,-25%
CC(C)c1ccc(S(=O)(=O)N2CCN(C(=O)C3CCCC3)CC2)cc1,8%,-5%,2%,-2%,18%,-5%
COc1cccc(C2=CC(c3ccccc3F)n3ncc(C(=O)Nc4ccc(F)cc4)c3N2)c1 (stereo not given),-10%,x,x,u,u,-25%[57.1 µM]
COc1cccc(Cn2c(=O)n(-c3cc(C)cc(C)c3)c(=O)c3oc4ccccc4c32)c1,53%,x,x,-6%,-23%[59 µM],-22%
O=C(Nc1cccc(C(F)(F)F)c1)c1ccc2c(c1)nnn2C1CCCC1,13%,x,x,-4%,3%[59 µM],4%
N#CC1=C(N)Oc2cc3ccccc3cc2C1c1cccs1 (stereo not given),18%,-2%,79µM*,-9%,8%[0.0925 µM],-12%
SMILES,HP1b binding inh,PLK1 PBD inh,Sfp PPTase inh,JMJD2A Tudor inh,G9a inh,BAZ2B block
COc1cc(/C=N/NC(=O)c2c(C)nc3ccc(Cl)cn23)cc(OC)c1OC,157%,21µM*,-11%,22µM*,x,u
Cc1ccc(/C=N/n2c(-c3ccco3)n[nH]c2=S)s1,14%,-7%,u,20µM*,1.3µM*,-14%
CCOc1ccc(NC(=O)CCN2C(=O)C3CCCCC3C2=O)cc1OCC (stereo not given),11%,-1%,x,-21%,3%[0.501 µM],-15%
Cc1cc(C)cc(NC(=O)C(OC(=O)c2cc[n+]([O-])cc2)c2ccccc2)c1 (stereo not given),24%,2%,x,-4%,26%[12.7 µM],7%
Cc1ccccc1/C=C/C1=NCCN1,u,-8%,x,20µM*,30µM*,u
C=CC(=O)Nc1cccc(Oc2ccnc(Nc3ccc(N4CCN(C)CC4)cc3)n2)c1,u,-13%,x,45µM*,x,x
O=C(Cn1nnc(-c2ccccc2)n1)NNC(=O)c1ccco1,16%,-5%,7%,-4%,-6%,-4%
Cc1c(-c2ccccc2)sc(N)c1C(=O)N1CCOCC1,u,24µM*,45µM*,2%[11.4 µM],4µM*,-28%
Cc1ccc(S(=O)(=O)NCc2ccc3[nH]c(C)cc3c2)cc1,3%,-1%,14%,-31%,50µM*,x
CC1(C)CC(=O)C2=C(C1)Nc1ccccc1N(C(=O)C1CC1)C2c1ccco1 (stereo not given),-7%,9.5µM*,-26%,u,12%[12.7 µM],-15%
O=C(COc1ccc2c(-c3ccccc3)cc(=O)oc2c1)NC1CCS(=O)(=O)C1 (stereo not given),25%,-8%,x,-22%,-6%[0.501 µM],7%
COc1ccc(C2Nc3ccccc3C(=O)N2Cc2ccccc2)cc1COc1ccc(Cl)cc1Cl (stereo not given),x,x,x,x,3%[12.7 µM],4%
Cc1ccc(CSCCC(=O)N2CCN(c3ccc(F)cc3)CC2)cc1,-18%,x,x,u,u,-32%
COc1ccccc1NC(=O)CN(Cc1ccco1)C(=O)c1ccc(Cl)nc1,25%,-17%,10%,-11%,7%,-3%
Cc1ccc2c(c1)[nH]c1c(=O)n(Cc3ccco3)cnc12,3%,27µM*,-6%,-9%[11.4 µM],-8%,-16%
O=C(CN1C(=O)C2C3C=CC(C3)C2C1=O)OCC(=O)c1ccc([N+](=O)[O-])cc1 (stereo not given),9%,-5%,u,-13%,40µM*,2%
O=C(COc1ccc([N+](=O)[O-])cc1)Nc1ccc(N2CCN(C(=O)c3ccco3)CC2)cc1,52%,-1%,-6%,-14%,x,25µM*
O=[N+]([O-])c1cccc(COc2ccc(CN3CCCCC3)cc2)c1,23%,-8%,x,-13%,x,x
O=C1C=C(N2CCOCC2)c2ccccc2C1=O,-2%,-18%,8%,-15%,u,-38%
O=c1nc(-c2ccccc2)c2ccccc2[nH]1,14%,-4%,11%,-3%,-1%,8%
O=C1c2ccccc2C(=O)N1Cc1cc(-c2ccc(Cl)cc2)no1,18%,-3%,x,-6%,x,x
C/C(=N\NC(=O)COc1cc(C)cc(C)c1)c1cccc(NC(=O)C2CCC2)c1,38%,2%,1%,3%,43%,-9%
